# Measurements as given in PubChem BioAssay (NCI).
# Compounds without any hit were thinned out: in the full panel of roughly 79,000, 15% have a hit. A number with no mark means an inactive call. Active and inactive are the calls of the source. Rule as the data show it: active = growth inhibition above about 70%; inactive = the rest.
# Experiments:
# [1] = NCI Yeast Anticancer Drug Screen. Data for the rad50 strain (AID 155);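 also: 0% = growth of vehicle-only cultures of the same strain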; conditions: S. cerevisiae rad50 strain growth inhibition, active compounds read high
# How it was run: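 Relative growth inhibition (compound vs vehicle) was measured in yeast with a defined repair-gene alteration.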
# [2] = NCI Yeast Anticancer Drug Screen. Data for the mec2-1 strain (AID 157); conditions: S. cerevisiae mec2-1 strain, active compounds read high
# How it was run: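 Readout is yeast growth inhibition, normalised to vehicle-treated controls, in the mec2-1 strain exposed to compound.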
# [3] = NCI Yeast Anticancer Drug Screen. Data for the sgs1 mgt1 strain (AID 161);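 also: 0% = growth of cultures given vehicle only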; conditions: S. cerevisiae sgs1 mgt1 strain, active compounds read high
# How it was run: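 Growth of a repair-deficient yeast mutant was monitored after compound treatment and expressed as inhibition relative to vehicle-treated cultures.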
# [4] = NCI Yeast Anticancer Drug Screen. Data for the cln2 rad14 strain (AID 165);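 also: 0% = growth equal to vehicle treated cultures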; conditions: S. cerevisiae cln2 rad14 strain, active compounds read high
# How it was run: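 Relative to vehicle controls, growth inhibition of compound-treated cln2 rad14 yeast was recorded.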
# [5] = NCI Yeast Anticancer Drug Screen. Data for the bub3 strain (AID 167); conditions: S. cerevisiae bub3 mutant strain, active compounds read high
# How it was run: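 Screening used yeast with an engineered genetic alteration affecting cell cycle control. Compound-exposed cultures were compared with vehicle cultures, and reduced growth was taken as inhibition.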
# [6] = NCI Yeast Anticancer Drug Screen. Data for the mlh1 rad18 strain (AID 175); conditions: S. cerevisiae mlh1 rad18 strain growth inhibition, active compounds read high
# How it was run: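 Test agents were incubated with a yeast strain of defined genotype (DNA damage repair defect). Inhibition of growth was derived by comparison with vehicle-exposed cultures.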
# [7] = at 5.0 µM (retest, dose inferred, filed as 0.5)
# [8] = at 50.0 µM (retest, dose inferred, filed as 5.0)
Compound,"growth inhibition [1, 7]","growth inhibition [1, 8]",growth inhibition ([1]; at 50.0 µM),"growth inhibition [2, 7]","growth inhibition [2, 8]",growth inhibition ([2]; at 50.0 µM),"growth inhibition [3, 7]","growth inhibition [3, 8]",growth inhibition ([3]; at 50.0 µM),"growth inhibition [4, 7]","growth inhibition [4, 8]",growth inhibition ([4]; at 50.0 µM),"growth inhibition [5, 7]","growth inhibition [5, 8]",growth inhibition ([5]; at 50.0 µM),"growth inhibition [6, 7]","growth inhibition [6, 8]",growth inhibition ([6]; at 50.0 µM)
CCN(CC)CCCC(C)Nc1cc(C)nc2c1ccc1c2ccc2c(NC(C)CCCN(CC)CC)cc(C)nc21 (configuration not stated),-2%,61%,58.1%,-39%,91% (active),53.7%,-1%,59%,49.5%,7%,20%,71.4% (active),-2%,96% (active),96.3% (active),-1%,85% (active),54.2%
CCN1CCNc2c3cc(OC)ccc3nc3c([N+](=O)[O-])ccc1c23,-10%,37%,42.2%,-19%,7%,15.2%,-9%,0%,39.8%,-2%,40%,7.8%,1%,2%,-3.6%,-41%,41%,71.7% (active)
CS(=O)(=O)OC1C(O)C(n2cnc3c(N)ncnc32)C(O)C(OS(C)(=O)=O)C1OS(C)(=O)=O (configuration not stated),0%,-2%,0.05%,1%,-3%,57.5%,-2%,-1%,3.8%,-1%,0%,-7.9%,-1%,-2%,40%,-1%,-1%,18.4%
Cc1cc(N(CCOS(C)(=O)=O)CCOS(C)(=O)=O)ccc1C=Nc1ccc(-c2csc(-c3ccc(Br)cc3)n2)cc1,49%,91% (active),95.5% (active),47%,95% (active),94.2% (active),48%,95% (active),81.9% (active),37%,88% (active),89.5% (active),11%,85% (active),76.9% (active),88% (active),96% (active),96.7% (active)
CCCCCCCCCCCCCCCCN[Si](NCCCCCCCCCCCCCCCC)(NCCCCCCCCCCCCCCCC)NCCCCCCCCCCCCCCCC,97% (active),96% (active),85.5% (active),99% (active),96% (active),83.4% (active),99% (active),96% (active),88.2% (active),98% (active),95% (active),85.5% (active),99% (active),97% (active),86% (active),97% (active),95% (active),83.9% (active)
CN(C)CCCN=c1c2ccccc2n(O)c2ccccc12,-8%,-6%,-27.9%,-16%,-19%,-6.95%,-16%,-3%,-32.5%,22%,20%,24.7%,-4%,-20%,-9.35%,-20%,-16%,8.3%
CCCCCCCCCCCC(=O)OCC1OC(OC)C(NC(=O)N(CCCl)N=O)C(O)C1O (configuration not stated),39%,39%,79.9% (active),20%,20%,67.5%,21%,21%,90.5% (active),17%,17%,30.5%,13%,13%,77.4% (active),14%,14%,76% (active)
CCC[C@H]1[C@H](CCC)[C@@]2(OC(=O)C3=C2CCC=C3)[C@]12OC(=O)C1=C2CCC=C1,-2%,98% (active),87.8% (active),2%,99% (active),87.4% (active),3%,98% (active),92% (active),-7%,99% (active),91.7% (active),2%,98% (active),89% (active),1%,98% (active),89.8% (active)
COc1cc(C=Nc2ccc(Cl)cc2)ccc1OC(=O)c1ccccc1,6%,-8%,18%,-6%,-5%,-37%,-2%,-1%,-3.8%,26%,21%,7.55%,27%,30%,-6.5%,3%,-18%,11.1%
